# Data published in the emibetuzumab library of Makowski et al. (2022).
# This is one part of the list. The hit rate among all sequences tested is not known here.
# B1: VH:VL chains; a variant is named by its letters at X, in order (parent)
# chain 1: QVQLVQSGAEVKKPGASVKVSCKASGYTFTDYXMHWVRQAPGQGLEWMGXVNPNXXXTTYNQKFEGRVTMTTDTSTSTAYMELRSLRSDDTAVYYCARXNXLDXWGQGTTVTVSS
# chain 2: DIQMTQSPSSLSASVGDRVTITCSVSSSVSSIYLHWYQQKPGKAPKLLIYSTSNLASGVPSRFSGSGSGTDFTLTISSLQPEDFATYYCQVYSGYPLTFGGGTKVEIK
# Variants of: B1
# Assay: yeast display scFab, FACS + sequencing
# Details: with MET
# Method in brief: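 A heavy-chain CDR mutant scFab library on yeast was enriched magnetically with HGFR-Fc-coated Protein A beads for two rounds and then by FACS after labelling with 1 nM HGFR-Fc and anti-Myc in PBSB with 1% milk for 3 h at room temperature, gating the top 50% antigen-positive cells. Antigen binding was judged positive if a sequence turned up in both antigen-positive deep-sequencing samples and negative if it turned up only in the input.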
row,Variant,antigen binding call
1,YRERGSAA,binds
2,FRERGAAA,binds
3,FRERNAAA,no binding
4,FRGRGALA,binds
5,FEEGTDWY,no binding
6,DGGKNDAV,no binding
7,YGETGFGS,no binding
8,YRARSFGD,no binding
9,DRAGDAGY,no binding
10,YRARSFGS,binds
11,SRARDFGY,no binding
12,YRAGGFGY,binds
13,YRAGGFGS,binds
14,YRAGGAGY,binds
15,YAAGSFGY,no binding
16,SEARSSGF,no binding
17,YATEAFSD,no binding
18,YAKGDDAS,no binding
19,DEGGGDGA,no binding
20,DAGKSDWY,no binding
21,YAEESDVA,no binding
22,DTGTGALV,no binding
23,YRARGYVY,no binding
24,YRARGSGY,binds

row,Variant,antigen binding call
1,YRAGGYGY,binds
2,YRAGGVGS,binds
3,YRARGAGY,binds
4,DTKAADWY,no binding
5,VKEGGDVV,no binding
6,YGRTSAAV,no binding
7,YKGKDSSV,binds
8,VEGTSSSV,no binding
9,YKRESAAV,binds
10,YAGKDDWV,no binding
11,YKRESSSV,binds
12,YERESAAV,no binding
13,FEGGTDVV,no binding
14,YKGRGAGF,binds
15,YKGRGYGF,no binding
16,YKGRGSAF,binds
17,YKGRGAAF,binds
18,DAGRSDLV chain 1 R67H,no binding
19,SAGEGDVY,no binding
20,FAKEGFWD,no binding
21,VRTADVGV,no binding
22,VRERGDGV,no binding
23,VETEGSGV,no binding
24,VETRSSSV,no binding

row,Variant,antigen binding call
1,VRTRSSGV,binds
2,VRTRGSGV,binds
3,DGGTNAGD,no binding
4,YREKGSSV,binds
5,DATGGSSV,no binding
6,VAEKGSSA,no binding
7,YTEKGVGV,no binding
8,YREKGSSA,binds
9,YRTGGSSV,binds
10,DREEGSSA,no binding
11,YTTGGSSA,no binding
12,DTKRTAVA,no binding
13,ATTKSAGD,no binding
14,DREEGVGV,no binding
15,DARGGFGV,no binding
16,YRGKDVGV,binds
17,YRRGGVGV,binds
18,YRRGSVGV,no binding
19,YRRGGFGV,binds
20,YRRGGAGV,binds
21,VEGGGDVV,no binding
22,SEEEGASV,no binding
23,YAARGAWD,no binding
24,YKARGAWD,binds

row,Variant,antigen binding call
1,YKAGGAWD,binds
2,YKGRAALY,no binding
3,YKGRGSLY,binds
4,YKGRGALY,binds
5,YKARGSLY,binds
6,SKERGSLV,no binding
7,YKARGSLV,binds
8,DKEGGSLV,no binding
9,ATGRADWA,no binding
10,VTETGDSV,no binding
11,YTGEDDVY,no binding
12,YTGTSAGD,no binding
13,YAGKSAGD,no binding
14,YRGKAAGD,binds
15,YRGKASGD,binds
16,YRRRGAWA,binds
17,YRRRGYWA,binds
18,FRRRGAWA,binds
19,YRRRGSWA,binds
20,FRRKDDWA,no binding
21,ATGEDDVY,no binding
22,DEGGTDGY,no binding
23,FARKGDGV,no binding
24,YRRRGVWA,binds

row,Variant,antigen binding call
1,YRREGDWA,no binding
2,YRRRGDWA,binds
3,SARRGDWA,no binding
4,DATGGDGV,no binding
5,FRRRGAVD,binds
6,FRRRGALD,binds
7,FRRRGAAD,binds
8,FARGGDAV,no binding
9,FAGRGALD,no binding
10,FRRGGSAF,binds
11,FARKSYGA,no binding
12,AETKGDGV,no binding
13,YGTATFLV,no binding
14,VRTKDFSY,no binding
15,FGATSFSV,no binding
16,FAGGDYGS,no binding
17,DTAGDAVV,no binding
18,FRRRGSAD,binds
19,FARGGSAD,no binding
20,YRRRGSAD,binds
21,DARGGSAD,no binding
22,FRRGGSAD,binds
23,YRRKGSVD,binds
24,YRAKGSVD,binds

row,Variant,antigen binding call
1,DRAGDSVD,no binding
2,YRAGDSVD,binds
3,VKGAGSVV,no binding
4,YKTGNDVA,no binding
5,FKGRGAVD,binds
6,YKGKGAVA,binds
7,FKGKGAVA,no binding
8,YKGKGSVV,binds
9,YTTGGAVA,no binding
10,YAGTGAVA,no binding
11,YKTRSAVA,binds
12,SKGKGAVA,no binding
13,DTKAASWA,no binding
14,YKGKGSVA,binds
15,FKGEGDVA,no binding
16,FKAGGAVA,binds
17,AATGSAWA,no binding
18,DRTTNAGD,no binding
19,FRGGSAVD,binds
20,DKGGAAGD,no binding
21,DAGGGAGD,no binding
22,DRGEGAGD chain 1 G42D,binds
23,DRGRDAGD,no binding
24,DRAGGAGD,binds

row,Variant,antigen binding call
1,DAARGAGD,no binding
2,VRGGSDVD,no binding
3,DAGEAAGD,no binding
4,DRGGSAGD,binds
5,FAGRDVGV,no binding
6,SGKGGSAY,no binding
7,FRGADFGD,no binding
8,FTGGAAGD,no binding
9,FRGGSAGD,binds
10,FRKGSAVD,binds
11,DAGGADAY,no binding
12,FTGGASGV chain 1 V111I,no binding
13,VEGTSASV,no binding
14,YGGGGASV,binds
15,VKGRGASV,binds
16,YKGRGASV,binds
17,YEGGGFSV,no binding
18,YGGGGDVV,no binding
19,VKGRAFSV,no binding
20,YKAGDVSV,no binding
21,YKAKGASV,binds
22,SEEGTDWY,no binding
23,DAGGAAAD,no binding
24,YEGTGAGA,no binding

row,Variant,antigen binding call
1,VKGRSFLV,no binding
2,YAGRGDSA,no binding
3,VKGRSDWV,no binding
4,YAGRGASA,no binding
5,FKRRSVGA,no binding
6,YKGRGASD,binds
7,YKRRSASA,binds
8,YKGRSASV,binds
9,YKGRGASA,binds
10,VERGTYGV,no binding
11,AKTKSDWV,no binding
12,VTTRDDSD,no binding
13,VAGTGDWY,no binding
14,DTEGDAGD,no binding
15,VTGESDWY,no binding
16,FRGGGSGV,binds
17,FRGGGFVV,no binding
18,FRGEGFSV,no binding
19,FRGKGFGV,no binding
20,FRGKGSGV,binds
21,FRKGGSGV,binds
22,VTGEGALV,no binding
23,FRGEGALV,binds
24,FKGGNVGV,no binding

row,Variant,antigen binding call
1,VRGGGVGV,no binding
2,FAGEGAGV,no binding
3,ARGEGSGV,no binding
4,FRGEGSGV,binds
5,FRGGGVGV,binds
6,FRGGSSGV,binds
7,STEGGSVY,no binding
8,SKTKSDWA,no binding
9,SGEGGAVA,no binding
10,DEAGGDGY,no binding
11,YRKESAVY,binds
12,YRRGSSLY,binds
13,YRRGDSLY,binds
14,YRRGSALY,binds
15,FARKSDSS,no binding
16,DKKKDVVF,no binding
17,FKTAGSAV chain 1 R67H,no binding
18,YRRGSAVY,binds
19,YRRGSYVY,no binding
20,ATGGAALD,no binding
